# Measured values published in PubChem BioAssay.
# The source made the active and inactive calls. The rule behind the calls is not given here. Residues, ends and D or L forms follow the SMILES beside them.
# Tested on: Aerobactin synthetase IucA (Klebsiella pneumoniae hvKP1)
# Assay: IucA enzyme inhibition, primary screen, biochemical, Spectrum library (AID 1346200);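 note: 100% = wells without compound and 0% = wells lacking enzyme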
# Conditions: malachite green pyrophosphate, A620, at 8 µM, stronger effect = lower value
row,Compound,activity remaining
1,NC(Cc1ccc(Cl)cc1)C(=O)O (stereo not given),108% (inactive)
2,COc1ccc(-c2cc(=O)c3c(O)cc(OC)c(OC)c3o2)c(OC)c1,94.3% (inactive)
3,C[N+]1(C)CCCC(OC(=O)C(O)(c2ccccc2)c2ccccc2)C1 (stereo not given),111% (inactive)
4,CCC(Cc1c(I)cc(I)c(N)c1I)C(=O)O (stereo not given),103% (inactive)
5,COc1ccc2c3c1O[C@H]1C[C@@H](O)C=C[C@@]31CCN(C)C2,103% (inactive)
6,O=C1C(CCS(=O)c2ccccc2)C(=O)N(c2ccccc2)N1c1ccccc1 (stereo not given),116% (inactive)
7,C[C@H]1[C@H](C)CC[C@]2(CO)CC[C@]3(C)C(=CCC4[C@@]5(C)CC[C@H](O)C(C)(C)C5CC[C@]43C)[C@H]12 (stereo not given in full),117% (inactive)
8,COc1ccc2c(c1)OCc1c-2oc2cc(OC)ccc12,90.7% (inactive)
9,CC(C)CCCC(C)[C@H]1CCC2C3CC=C4CC(=O)CC[C@]4(C)C3CC[C@@]21C (stereo not given in full),113% (inactive)
10,CC(COc1ccccc1)NC(C)[C@H](O)c1ccc(O)cc1 (stereo not given in full),119% (inactive)
11,O=C(O)CCCc1ccccc1,111% (inactive)
12,CC(=O)[C@@]1(O)CCC2C3C=C(Cl)C4=CC(=O)[C@@H]5CC5[C@]4(C)C3CC[C@@]21C (stereo not given in full),105% (inactive)
13,OC[C@H]1OC([S-])[C@H](O)[C@@H](O)[C@@H]1O.[Au+] (stereo not given in full),109% (inactive)
14,C=C1CC[C@H](O)C/C1=C/C=C1\CCCC2(C)C1CCC2C(C)CCCC(C)C (stereo not given in full),113% (inactive)
15,COC(=O)[C@H](Cc1ccccc1)NC(=O)[C@@H](N)CC(=O)O (H-Asp-Phe-OMe),104% (inactive)
16,CCCOc1ccc(C(=O)OCCN(CC)CC)cc1N,109% (inactive)
17,CCC(C)C(=O)O[C@H]1C[C@H](O)C=C2C=C[C@H](C)[C@H](CC[C@@H](O)C[C@@H](O)CC(=O)O)C21 (stereo not given in full),113% (inactive)
18,CN(C)CCOC(=O)C(c1ccccc1)C1(O)CCCC1 (stereo not given),115% (inactive)
19,COCCc1ccc(OCC(O)CNC(C)C)cc1 (stereo not given),113% (inactive)
20,CO[C@]12C[C@@H](COC(=O)c3cncc(Br)c3)CN(C)[C@@H]1Cc1cn(C)c3cccc2c13,108% (inactive)

row,Compound,activity remaining
1,CCC(CCC(C)[C@H]1CCC2C3CC=C4C[C@@H](O)CC[C@]4(C)C3CC[C@@]21C)C(C)C (stereo not given in full),114% (inactive)
2,CCCOc1ccc2nc(NC(=O)OC)[nH]c2c1,98.2% (inactive)
3,COC(=O)[C@@H]1OC(=O)C2OC23[C@@]1(C)CCC1[C@@]2(C)CCC(=O)C(C)(C)C2C[C@@H](OC(C)=O)[C@]13C (stereo not given in full),112% (inactive)
4,CCN(CC)CCOc1ccc(/C(=C(\Cl)c2ccccc2)c2ccccc2)cc1,111% (inactive)
5,CCC(=O)O[C@]1(C(=O)CCl)[C@@H](C)CC2C3CCC4=CC(=O)C=C[C@]4(C)[C@@]3(F)[C@@H](O)C[C@@]21C (stereo not given in full),112% (inactive)
6,O=C(O)c1cccnc1,120% (inactive)
7,CC(=O)c1ccc[nH]1,98.2% (inactive)
8,O=C(O)c1nc2cc(Cl)c(Cl)cc2[nH]c1=O,92.7% (inactive)
9,COc1cc(-c2coc3cc(O[C@@H]4O[C@H](CO)[C@@H](O)[C@H](O)[C@H]4O)c(OC)c(O)c3c2=O)cc(O)c1OC,120% (inactive)
10,CC1CC[C@@]2(OC1)O[C@H]1CC3C4CC[C@@H]5C[C@@H](O)CC[C@]5(C)C4CC[C@]3(C)[C@H]1[C@@H]2C (stereo not given in full),111% (inactive)
11,O=C(O)C1(O)C[C@@H](O)C(O)[C@H](O)C1 (stereo not given in full),89.8% (inactive)
12,COc1c(-c2coc3cc4c(cc3c2=O)CC(OC(C)=O)C(C)(C)O4)ccc2c1C=CC(C)(C)O2 (stereo not given),103% (inactive)
13,CC(=O)[C@@]1(O)CCC2C3C[C@H](C)C4=CC(=O)C=CC4(C)[C@@]3(F)[C@@H](O)C[C@@]21C (stereo not given in full),114% (inactive)
14,Nc1ccc(N=Nc2ccccc2)c(N)n1,112% (inactive)
15,COC1=C(OC)C(=O)C(C/C=C(\C)CC/C=C(\C)CC/C=C(\C)CC/C=C(/C)CC/C=C(\C)CC/C=C(\C)CC/C=C(\C)CC/C=C(\C)CC/C=C(\C)CCC=C(C)C)=C(C)C1=O,93% (inactive)
16,C=NC(C(=O)NC1C(=O)N2C1SC(C)(C)C2C(=O)O)c1ccccc1 (stereo not given),110% (inactive)
17,O=C(O)c1cc(=O)c2ccccc2o1,110% (inactive)
18,COc1cnc(NS(=O)(=O)c2ccc(N)cc2)nc1,113% (inactive)
19,COc1ccc2c(=O)ccoc2c1,120% (inactive)
20,CCOC(=O)C1=C(O)C(=O)N(Cc2ccccc2)C1,96.2% (inactive)
